Source: PubChem (National Center for Advancing Translational Sciences (NCATS))
Nrf2 inh = Nrf2 pathway inhibition | A549 ARE-Fluc reporter, luciferase luminescence, 18-24 h | Potency, µM (titrated, usually from 46 µM), without a hit: top-dose activity change, negative = inhibition, hits mostly inhibitors | 360,000 tested, 2.1% active; also: % is scaled to controls: 0 for no effect and ±100 for the full control effect; nearly all actives have a fitted effect of over 60% in size
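A549 ARE_Fluc cells (5000/well, 5% FBS OPTI-MEM) pre-incubated 2 h, then treated with compounds 18-24 h at 37C/5% CO2 in concentration-response. CellTiter-Fluor viability read first; BugLite luciferase luminescence after 15 min at room temperature gives Nrf2 activity.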
Nrf2 activator = Nrf2 pathway activation. AID 624171. Potency, µM (top dose mostly 46.1 µM), for inactives: at the top dose activation, hits mostly activators. 410,000 tested, 0.31% active. AREc32 ARE-luciferase reporter (MCF7-derived line), luminescence, 24 h; also: % of control where 0% means no effect; nearly all actives have a fitted effect of over 65% in size
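AREc32_Fluc, 1000 cells/well, OPTI-MEM + 5% FBS, o/n 37 deg C 5% CO2; 23 nL cpd by pin tool, 24 hr; Steady-Glo 30 min RT, luminescence.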
S2 tox = viability counter-screen for ATXN expression inhibitors; 400,000 tested, 0.49% active; S2 cells (HEK-293 line with an ATXN2-luciferase reporter) viability, CellTiter-Fluor protease fluorescence, 24 h; Potency, µM (series often up to 56.7 µM), actives largely listed as cytotoxic; also: nearly all actives have a fitted effect of over 40% in size
A549 tox-1 = A549 cytotoxicity, counter-screen for Nrf2 inhibitors; A549 ARE-Fluc cells, CellTiter-Fluor viability, 18-24 h; Potency, µM (doses to about 46 µM), without a hit: at the top dose activity change, negative = cytotoxicity, actives largely listed as inhibitors; 390,000 tested, 0.16% active; also: % is scaled to controls: 0 for no effect and ±100 for the full control effect
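A549 ARE-Fluc cells in 5% FBS OPTI-MEM, 5000 cells/well, rested 2 h then exposed to compounds in concentration-response for 18-24 h at 37 °C. Viability by CellTiter-Fluor fluorescence (Ex 405/Em 525) after 30 min; luciferase luminescence (BugLite, 15 min, RT) read afterwards.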
ATXN2 expr inh = reduces ATXN2 reporter expression in HEK-293 cells; HEK-293 ATXN2-luciferase reporter, luminescence, 24 h; AID 1745845; Potency, µM (highest dose often 57 µM), for inactives: at the highest dose activity change, negative = inhibition, usual class: inhibitors; 360,000 tested, 0.72% active; also: % is scaled to controls: 0 for no effect and ±100 for the full control effect; nearly all actives have a fitted effect of over 55% in size
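ATXN2-luciferase reporter cells (luciferase flanked by upstream and downstream ATXN2 gene portions) were treated 24 h at 37 °C with compounds at up to 57 uM. SteadyGlo luminescence gave expression; GF-AFC fluorescence gave viability.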
FLuc counter 3 = blocks purified firefly luciferase in Nrf2 counterscreen; Potency, µM (series often up to 57.5 µM), without a hit: at the highest dose activity change, negative = inhibition, usual class: inhibitors; shares compounds with Nrf2 inh; 1,400 tested, 4% active; AID 720522; purified firefly luciferase, luminescence inhibition; also: % is scaled to controls: 0 for no effect and ±100 for the full control effect; nearly all actives have a fitted effect of over 65% in size
Target sequence (P08659 whole entry, looked up): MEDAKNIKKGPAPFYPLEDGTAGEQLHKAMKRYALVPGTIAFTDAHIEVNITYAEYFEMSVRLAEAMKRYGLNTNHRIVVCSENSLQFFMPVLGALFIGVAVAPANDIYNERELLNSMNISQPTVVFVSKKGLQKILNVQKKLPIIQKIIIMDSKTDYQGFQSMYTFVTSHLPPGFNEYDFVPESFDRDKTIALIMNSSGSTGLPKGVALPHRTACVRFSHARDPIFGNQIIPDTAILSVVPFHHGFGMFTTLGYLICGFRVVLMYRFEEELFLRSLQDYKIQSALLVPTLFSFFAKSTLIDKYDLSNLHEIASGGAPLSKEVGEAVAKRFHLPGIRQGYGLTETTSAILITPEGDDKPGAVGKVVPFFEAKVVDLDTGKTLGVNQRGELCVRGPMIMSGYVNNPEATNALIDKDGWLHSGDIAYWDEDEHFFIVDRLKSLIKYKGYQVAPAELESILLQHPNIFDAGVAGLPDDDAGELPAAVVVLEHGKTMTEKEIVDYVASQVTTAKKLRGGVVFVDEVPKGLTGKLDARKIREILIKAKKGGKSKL
A549 tox-2 = toxic to A549 ARE-Fluc cells in Nrf2 counterscreen | shares compounds with Nrf2 inh | A549 ARE-Fluc cells, cytotoxicity counterscreen | Potency, µM (doses to about 46.1 µM), for the others: top-dose activity change, negative = cytotoxicity, most hits filed as inhibitors | 1,400 tested, 2% active;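 also: cells exposed to compounds for 18 to 24 hours; % is scaled to controls: 0 for no effect and ±100 for the full control effect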
Nrf2 ARE inh = Nrf2 inhibition confirmed, A549 ARE-luciferase; A549 ARE-firefly luciferase reporter, luminescence; Potency, µM (series often up to 46.1 µM), for the others: at the highest dose activity change, negative = inhibition, actives largely listed as inhibitors; shares compounds with Nrf2 inh; 1,400 tested, 74% active; also: % is scaled to controls: 0 for no effect and ±100 for the full control effect; nearly all actives have a fitted effect of over 65% in size
* = called active by the depositor; i = inactive; ? = inconclusive; . = no result given; ! = not confirmed by another sample; [ ] = dose if it differs, or a comment. Shown are actives, neighbours in structure and some others; about 2.9% of the full set was active somewhere. Calls follow the shape of the dose curve; as a rule, active = well fitted curve in the direction sought with a large enough effect; inconclusive = small, poorly fitted or top-dose-only effect, or another doubt; inactive = no such curve, though single readings can be large; an effect the other way counts as inactive or inconclusive. Potency is read from the fitted curve at half-maximal effect.

SMILES | Nrf2 inh | Nrf2 activator | S2 tox | A549 tox-1 | ATXN2 expr inh | FLuc counter 3 | A549 tox-2 | Nrf2 ARE inh
COc1nc(C)cnc1NS(=O)(=O)c1cccnc1-c1ccc(-c2nnco2)cc1 | . | . | . | . | -7% | . | . | .
CCn1c2ccccc2c2cc(NC(=O)COC(=O)c3ccccc3O)ccc21 | ? | -1% | i | -11% | ? | . | . | .
COC(CNC(=O)CNC(=S)N(Cc1ccccc1)Cc1cccs1)OC | 8% | 2% | i | 2% | -13% | . | . | .
FC(F)(F)c1cccc(Nc2nc3nonc3nc2Nc2ccc(Cl)cc2)c1 | 0.58µM* | -3% | . | 2.9µM* | . | ? | 4.6µM* | 1µM*
Nc1ccc(-c2cc3ccccc3oc2=O)cc1 | 1.3µM* | -2% | . | -1% | 0.28µM* | 8.5µM* | -1% | 1.5µM*
O=C(c1cc(COc2cccc3cnccc23)on1)N1CCCC(CCCO)C1 (stereo unspecified) | 3.7µM* | 0% | i | -28% | -38% | -2% | -13% | 2.3µM*
O=C(O)CC1(CC(=O)NCc2ccc(C(F)(F)F)cc2)CCCCC1 | ? | 0% | i | -3% | -5% | . | . | .
COc1ccc2c(Sc3ccccc3)c(C(=O)NCc3cccc(OC)c3OC)[nH]c2c1 | 9.2µM* | 3% | i | -3% | 18% | -9% | -8% | -1%
CCOC(=O)N1CCN(C(=O)c2ccc(Cn3c(=S)[nH]c4ccc(Br)cc4c3=O)cc2)CC1 | 4.1µM* | 0% | i | ? | ? | -18% | ? | 8.2µM*
O=C(c1ccco1)N1CCC(c2nc3c(nnn3Cc3c(Cl)cccc3Cl)c(=O)[nH]2)CC1 | 1% | 0% | ? | -5% | -7% | . | . | .
CCCc1cc(-c2ccc(O)c(OCC)c2)c(C#N)c(N)n1 | 4% | 5% | i | -9% | -10% | . | . | .
CC(C)(CNC(=O)c1cnn(-c2ncc3c(n2)-c2ccccc2CCC3)c1C1CC1)N1CCOCC1 | . | . | i | . | . | . | . | .
CC1(C)N=C(N)N=C(N)N1CCCCc1ccccc1 | 0.82µM* | -1% | ? | -3% | ? | 3% | -5% | 1.2µM*
CN1CCc2c(OCC(=O)N3CCCc4ccccc43)cccc2C1=O | 9.2µM* | 3% | i | ? | -11% | 3% | 1% | ?
O=C(C=Cc1ccccc1)c1c[nH]c2ccccc2c1=O | 2% | ? | ? | 4% | ? | . | . | .
COc1ccc(CN(C)c2ccc(S(=O)(=O)N3CCN(C)CC3)cc2[N+](=O)[O-])cc1OC | 1.3µM* | -1% | i | -3% | -7% | -28% | 2% | ?
C[C@H](c1ccc(F)cc1CCCC(=O)O)N(c1cc(F)ccc1F)S(=O)(=O)c1ccc(Cl)cc1 | . | . | . | . | 17% | . | . | .
O=C(NCCN1Cc2ccccc2OC(c2ccsc2)C1)c1ccc2[nH]ccc2c1 (stereo unspecified) | . | . | i | . | . | . | . | .
COc1ccc(N2CCN(c3ncnc4onc(C)c34)CC2)cc1 | 9.2µM* | -1% | . | 5% | . | 3% | -2% | 7.3µM*
CCOc1ccccc1CN(CCc1ccc2c(c1)OCO2)Cc1cc(OC)c(OC)cc1OC | 10% | 5% | . | 2% | . | . | . | .
Cc1c(CNC2CCCCCC2)c(C(=O)O)c(C)n1Cc1cccc(Cl)c1 | 5% | 0% | i | 6% | 3% | . | . | .
COc1cc(OC)cc(-c2cc3nc(C)c(CCC(=O)O)c(C)n3n2)c1 | 1.5µM* | -5% | i | 0% | 0.71µM* | 11µM* | 4% | 2.6µM*
O=S(=O)(c1ccc(NC(=S)NCCC(c2ccccc2)c2ccccc2)cc1)N1CCOCC1 | 4.1µM* | 1% | ? | ? | ? | -12% | -25% | ?
O=C(Nc1ccc(N2CCOCC2)cc1)c1ccc(Cl)c(S(=O)(=O)N2CCCC2)c1 | 9.2µM* | 1% | i | 0% | . | -2% | -3% | 7.3µM*
Cc1cc(C)n(CC(=O)NNC(=O)COc2ccc(F)cc2Br)n1 | 4% | 0% | i | 13% | . | . | . | .
SMILES | Nrf2 inh | Nrf2 activator | S2 tox | A549 tox-1 | ATXN2 expr inh | FLuc counter 3 | A549 tox-2 | Nrf2 ARE inh
Cc1cccc2sc(NNC(=O)c3ccc(S(=O)(=O)N4CCc5ccccc5C4)cc3)nc12 | ? | 2% | ? | -13% | ? | -13% | -23% | 6.5µM*
COc1cccc(CNC(=O)CCn2c(=O)c3cccn3c3cccnc32)c1 | 1.2µM*! | ? | i | 1% | 4% | -2% | -3% | 7%
CC(=O)c1c(C)[nH]c(C(=O)OCc2c(F)cccc2Cl)c1C | 5.2µM* | 0% | i | -12% | -11% | -1% | 3% | 15µM*
COc1ccc(-c2csc(NC(=O)Cc3ccccc3)n2)cc1OC | 2.6µM* | -1% | i | -9% | . | -25% | -3% | .
COc1ccc(-n2c(CNC(=O)c3c(-c4ccccc4)noc3C)nnc2SC)cc1 | . | . | i | . | . | . | . | .
N#Cc1nc(COc2ccc(-c3ccccc3)cc2)oc1N1CCC(C(N)=O)CC1 | ? | . | . | 11% | . | . | . | .
Cc1ccc(CN2C(=O)N/C(=C\c3cccn3-c3cccc(C(=O)O)c3)C2=O)cc1 | 2.6µM* | 0% | i | ? | -13%[11.3 µM] | -23% | -9% | -8%
N#C/C(=N\Nc1cccc(C(F)(F)F)c1)C(=O)c1ccsc1 | ? | 15% | i | -18% | . | 21µM* | ? | .
CN(CCO)C(=O)c1cn(C2CCN(Cc3cccc4ccccc34)CC2)nn1 | . | . | i | . | . | . | . | .
COc1cccc(CN(C)CC(=O)Nc2cccc(S(=O)(=O)N(C)c3ccccc3)c2)c1OC | ? | 0% | ? | 0% | -16% | . | . | .
CC(C)CC(CSc1ccc(Br)cc1)N1CCN(C)CCC1=O (stereo unspecified) | ? | . | . | -4% | . | . | . | .
Cc1cc2c(s1)c1cnn(Cc3ccc(F)cc3Cl)c(=O)c1n2C | 4% | . | . | 0% | . | . | . | .
CC(C)CC(N)c1cn([C@@H](CCC(=O)O)C(=O)N2CCNCC2)nn1 (stereo partly specified) | 5% | -1% | i | -13% | 0% | . | . | .
CSc1cccc(NS(=O)(=O)c2ccc(C(C)=O)cc2)c1 | 4.6µM* | 0% | i | 1% | -6% | 5% | 0% | .
CN(CCc1ccccc1)C(=O)c1ccc(NC(=O)Cc2ccc(NC(=O)C3CCCN(C(=O)CCc4ccccc4)C3)cc2)cc1 (stereo unspecified) | 1.3µM* | 0% | i | -11% | -21% | -3% | -9% | 4.1µM*
